This is part of a sample that, as a whole, favours compounds with a hit. Of some 83,000 tested, about 20% had one in any assay.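 48-hour exposure, single concentration, 96-well plates; percent growth endpoint where 0 means no net growth. Active: below 10.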 The source made the active and inactive calls.
System: LOX IMVI melanoma
Assay: NCI-60 one-dose screen, 48 h (100 = growth as untreated, 0 = no growth, -100 = all killed)
Settings: 10 µM unless noted
Procedure: Growth inhibition of the LOX IMVI human tumor cell line is measured as a screen for anti-cancer activity. Cells are grown in 96 well plates and exposed to the test compound for 48 hours. Compounds are tested at a single concentration, which is 10^-5 M for most compounds. The reported endpoint is percent growth (GI% or GIPRCNT), where numbers from 0 - 100% represent growth inhibition, and numbers from -100% - 0 represent cell death. For example, a value of 40 represents 60% growth inhibition. A value of 0 means no net growth occurred over the course of the experiment. A value of -40 indicates 40% of cells at the beginning of the experiment died by the end of the experiment. A value of -100 means all cells are dead at the end of the experiment.
NCI-60 Human Tumor Cell Lines Screen was performed using the standard one-dose NCI protocol, which is described in more detail at https://dtp.cancer.gov/discovery_development/nci-60/default.htm.
Compounds with GIPRCNT values below 10 were considered active. Activity score was based on GIPRCNT using the following formula: […]
Score is 0 for GIPRCNT values of 100 or above, 50 for GIPRCNT values of 0, and 100 for GIPRCNT values of -100.

| SMILES | growth |
| --- | --- |
| COc1ccc(-n2cc(COc3ccc4c5ccnc(C)c5n(CC(C)C)c4c3)nn2)cc1 | 77.3% (inactive) |
| O=C(O)CCNC1CCCCC1 | 94.1% (inactive) |
| N#Cc1ccc(N2Cc3cc(Cl)ccc3OC3=C2C(=O)N(Cc2ccccc2)C3=O)cc1 | -91.6% (active) |
| COC(=O)[C@]1(C)CCC[C@]2(C)[C@H]3C[C@H]4C(C(C)C)=C[C@]3(CC[C@H]21)[C@@H]1C(=O)N(CCC#N)C(=O)[C@@H]14 | 98.1% (inactive) |
| Cc1nccc2c3ccc(OCc4cn(-c5ccccc5)nn4)cc3n(CCCc3ccccc3)c12 | 81.3% (inactive) |
| COc1cc(NC(=O)Nc2cnc(Nc3ccc(N4CCOCC4)cc3)nc2Oc2ccc(F)cc2)cc(OC)c1 | 91% (inactive) |
| C=C(C)[C@@H]1CC[C@]2(C(=O)NCCCO)CC[C@]3(C)[C@H](CC[C@@H]4[C@@]5(C)CCCNC(C)(C)[C@@H]5CC[C@]43C)[C@@H]12 | 78.7% (inactive) |
| CCOC(=O)c1c(C(F)(F)F)n([O-])c2ccc(Cl)cc2[n+]1=O | -86.8% (active) |
| CN1CCN(/C=C2\CC(C(=O)NCc3ccc(Cl)cc3Cl)NC2=O)CC1 (stereo not given) | 100% (inactive) |
| O=c1cc(/C=N\Nc2nc(-c3ccc(Cl)cc3Cl)cs2)c2cc(Cl)ccc2o1 | 89.8% (inactive) |
| COC(=O)CCc1cc(O)c2c(c1)[C@@H](C(=O)OC)[C@H](c1ccc(O)c(O)c1)O2 | 63.4% (inactive) |
| COc1cc(-c2csc(NC(=O)Nc3ccc(C(F)(F)F)cc3)n2)cc(OC)c1OC | 4.24% (active) |
| CCCn1c(N)c(C(N)=O)sc1=S | 93.7% (inactive) |
| CCOCc1cc(C(C)(C)C)ccc1O | 96.5% (inactive) |
| COc1ccc(NC(=O)c2ccc(Nc3ncnc4[nH]c(C)c(C)c34)cc2)cc1 | 104% (inactive) |
| O=C1CC23OC4ON=C(Br)C4C2C(O)c2ccccc2N13 (stereo not given) | 88.8% (inactive) |
| CC[C@]12C=CCN3CC[C@@]4(c5cc(NC(=O)CCC(=O)O[C@H]6CC[C@H]7[C@@H]8CC[C@H]9CC(=O)CC[C@]9(C)[C@H]8CC[C@]67C)c(OC)cc5N(C)[C@H]4[C@@](O)(C(=O)OC)[C@@H]1OC(C)=O)[C@@H]32 | 78.1% (inactive) |
| N#Cc1c(NC(=O)c2cccs2)[n+]([O-])c2cc(C(F)(F)F)ccc2[n+]1[O-] | 94.7% (inactive) |
| Cc1nc2sc(C(=O)Nc3cccc(Cl)c3C)c(N)c2cc1C(C)O (stereo not given) | 29.9% (inactive) |
| COc1cc(/C=N/Nc2nc(-c3ccc(F)cc3)c(C#N)c(N3CCOCC3)n2)ccc1O | 107% (inactive) |

| SMILES | growth |
| --- | --- |
| COc1ccc(-c2[nH]c3ccc(OC)cc3c2C=C(C#N)C#N)cc1 | 63% (inactive) |
| COC(=O)c1cc2c3c(cc(O)c2[nH]1)N(C(=O)C1Cc2cc(OC)c(OC)c(OC)c2N1)CC3CCl (stereo not given) | -94.2% (active) |
| N#CC1(C#N)C2=C(CCCC2)NC(c2c(F)cccc2Cl)C1(C#N)C#N (stereo not given) | 53.4% (inactive) |
| CC(C)NS(=O)(=O)c1cccc(-c2ccc3c(=O)n(CCCN)c4c(c3c2)C(=O)c2ccccc2-4)c1 | 94.4% (inactive) |
| C#CCN1C(=O)c2ccccc2N(CC#C)C12CCN(Cc1cn(CC(=O)Nc3ccccc3C(N)=O)nn1)CC2 | 87% (inactive) |
| C[C@H]1[C@H](C)CC[C@]2(C(=O)OCCCC[P+](c3ccccc3)(c3ccccc3)c3ccccc3)CC[C@]3(C)C(=CC[C@@H]4[C@@]5(C)CC[C@H](OC(=O)C(Cl)Cl)C(C)(C)[C@@H]5CC[C@]43C)[C@H]12 | -99.6% (active) |
| CC(=O)OC[C@]12CC[C@@H](c3cn(Cc4ccc(Cn5cc([C@@H]6CC[C@]7(COC(C)=O)CC[C@]8(C)[C@H](CC[C@@H]9[C@@]%10(C)CC[C@H](OC(C)=O)C(C)(C)[C@@H]%10CC[C@]98C)[C@@H]67)nn5)cc4)nn3)[C@@H]1[C@H]1CC[C@@H]3[C@@]4(C)CC[C@H](OC(C)=O)C(C)(C)[C@@H]4CC[C@@]3(C)[C@]1(C)CC2 | 97.3% (inactive) |
| CC(C)(C)c1ccc(O)c(Cc2cc(C(C)(C)C)ccc2O)c1 | 99.1% (inactive) |
| O=C1Nc2ccc(Cl)cc2/C1=N/c1nc(-c2ccc(Cl)cc2)cs1 | -7.47% (active) |
| O=C1CCc2ccccc2N1 | 94.4% (inactive) |
| CC[C@H](Nc1ncnc2nc[nH]c12)c1nc2cccc(CC(=O)c3ccc(C(=O)NO)cc3)c2c(=O)n1-c1ccccc1 | 91.7% (inactive) |
| COc1ccc2nc(-c3ccc(OC)c(OC)c3)cc(-c3nnc(SCC(=O)Nc4ccc(C(C)=O)cc4)o3)c2c1 | 102% (inactive) |
| COc1ccc(/C=C/C(=O)c2ccc(NC(=O)CSc3nnc(-c4ccc(OC)c(OC)c4)n3-c3ccccc3)cc2)cc1 | -87.5% (active) |
| COc1cc(NC(=O)c2cc(O)c(C/C=C(\C)CCC=C(C)C)c(O)c2)cc2c1O[C@]1(C)CC[C@@H](O)C(C)(C)[C@H]1C2 | -65.8% (active) |
| O=C(/C(=C/c1ccc([N+](=O)[O-])cc1)SCc1ccc(Cl)cc1)c1ccc(F)cc1 | -18.3% (active) |
| CCCn1c2cc(OCc3cn(-c4ccc(Br)cc4)nn3)ccc2c2ccnc(C)c21 | 72.7% (inactive) |
| C#C[C@@]1(O)[C@@H](CO)O[C@@H](n2cc(I)c3c(N)ncnc32)[C@@H]1O | -42.3% (active) |
| C=C1C(=O)O[C@H]2[C@H]1CC/C(COC(=O)c1cccnc1)=C\CC[C@@]1(C)O[C@@H]21 | 75% (inactive) |
| C=C(C)[C@@H]1CC[C@]2(C(=O)N=C=S)CC[C@]3(C)[C@H](CC[C@@H]4[C@@]5(C)CCC(=O)C(C)(C)[C@@H]5CC[C@]43C)[C@@H]12 | 41.4% (inactive) |
| COC(=O)/C=C/c1cc(OC(C)=O)c2c(c1)C(C(=O)OC)C(c1ccc(OC(C)=O)c(OC(C)=O)c1)O2 (stereo not given) | 14.1% (inactive) |

— PubChem BioAssay (NCI)
